From PubChem
An excerpt weighted towards active compounds, which were near 1.7% of everything screened.
PTK2B oligo ant: antagonists of Pyk2 self-association, primary screen, Q293 cells, FERM NanoBiT luminescence, HTS; stronger effect = lower value; z-score (the deposit names both 25 µM and 10 µM); 99,000 compounds, 0.83% hits; AID 1347419, 2020;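 active = Z-score of -3 or lower, scaled per plate to the spread of control and sample wells; inactive = z-score above -3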;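 also: negative z-score means lost luminescence so less FERM oligomerization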
LYP act: LYP phosphatase activators, primary screen, biochemical, DiFMUP fluorescence, 2 µM | 96,000 compounds, 0.11% hits | AID 697, 2007 | activation, % at 2 µM | recombinant LYP; 0 = plate median, 100 = signal doubled | Tyrosine-protein phosphatase non-receptor type 22 (Homo sapiens), Q9Y2R2;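 active = activation at 2 µM above a set limit, the mean plus 5 SD, cut at about 37% in these data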
PLK1 inh: human PLK1 kinase inhibitors, primary screen, biochemical, TR-FRET | recombinant PLK1 kinase, TR-FRET peptide phosphorylation | inhibition, % at 10 µM | 97,000 compounds, 0.53% hits;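 active = inhibition of 50% or more in the single-concentration screen; inactive = inhibition below 50%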;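 also: 0% = DMSO max control and 100% = H-89 dihydrochloride min control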
Target sequence (P53350 whole entry, looked up): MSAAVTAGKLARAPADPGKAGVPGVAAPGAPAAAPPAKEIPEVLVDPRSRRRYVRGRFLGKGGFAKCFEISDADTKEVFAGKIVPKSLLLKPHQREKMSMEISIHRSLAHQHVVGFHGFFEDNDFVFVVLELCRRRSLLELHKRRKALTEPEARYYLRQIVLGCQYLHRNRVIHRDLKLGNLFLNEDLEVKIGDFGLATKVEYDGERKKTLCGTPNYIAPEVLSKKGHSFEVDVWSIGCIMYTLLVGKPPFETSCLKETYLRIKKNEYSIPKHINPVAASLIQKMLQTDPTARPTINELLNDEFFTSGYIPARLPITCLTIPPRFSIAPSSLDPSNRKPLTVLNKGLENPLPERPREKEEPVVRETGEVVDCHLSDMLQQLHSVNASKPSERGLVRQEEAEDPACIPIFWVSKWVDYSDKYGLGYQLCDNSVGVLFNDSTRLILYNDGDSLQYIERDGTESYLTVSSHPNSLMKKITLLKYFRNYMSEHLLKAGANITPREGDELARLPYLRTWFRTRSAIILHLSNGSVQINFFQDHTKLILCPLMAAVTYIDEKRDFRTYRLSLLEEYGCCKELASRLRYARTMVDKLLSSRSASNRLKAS
PTPN22 inh 2: PTPN22 phosphatase inhibitors, primary screen, biochemical, DiFMUP fluorescence, 2 µM; Tyrosine-protein phosphatase non-receptor type 22 (Homo sapiens), Q9Y2R2; inhibition, % at 2 µM; recombinant LYP catalytic domain; 96,000 compounds, 0.21% hits;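 active = inhibition at 2 µM at or above a set limit, the screen mean plus 3 SD, cut at about 24% in these data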;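 also: 0% = DMSO with enzyme and 100% = enzyme fully blocked by orthovanadate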
PLK1 PBD inh: Plk1 polo box domain binding inhibitors, primary screen, biochemical, fluorescence polarization | 97,000 compounds, 0.13% hits | Plk1 PBD phosphopeptide binding | inhibition, %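 (tested at about 20 µM)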 | Serine/threonine-protein kinase PLK1 (Homo sapiens), P53350; in the data active = inhibition above about 34%, passing the limit was not always enough
PLK1 inh conf: PLK1 kinase activity inhibitors, confirmation, biochemical, TR-FRET, duplicate runs. shares compounds with PLK1 inh. AID 744, 2007. 210 compounds, 20% hits. inhibition, % at 10 µM. recombinant PLK1 kinase, TR-FRET peptide phosphorylation;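 active = inhibition at or above 50% in each of two repeat confirmation tests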;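 also: 0% = DMSO max control and 100% = H-89 kinase-blocked min control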
TR-FRET interf: compound interference with Plk1 assay readout, artefact control for Plk1 kinase inhibitor project, biochemical, TR-FRET, compound added post-reaction; inhibition (interference), % at 10 µM; shares compounds with PLK1 inh; 210 tested, under 10 active;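 active = both duplicate runs show 50% or greater inhibition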;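 also: 0% = DMSO max control and 100% = H-89 min control inhibited reaction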
* = called active by the depositor; x = no result given.

SMILES	PTK2B oligo ant	LYP act	PLK1 inh	PTPN22 inh 2	PLK1 PBD inh	PLK1 inh conf	TR-FRET interf
COc1ccc(-c2nn(-c3ccccc3)cc2/C=N/NC(=O)c2ccc(Br)o2)cc1	-3.1*	-11	-1	15	-11	x	x
Cc1csc(NC(=O)c2c(-c3c(Cl)cccc3Cl)noc2C)n1	-1.6	0	2	3	20	x	x
O=C(NNC(=O)c1cccc2ccccc12)c1ccco1	-0.01	5	-8	0	-10	x	x
CCN(c1cccc(C)c1)S(=O)(=O)c1ccc2c3c(cccc13)C(=O)N2	-3.1*	-5	-9	6	9	x	x
CCS(=O)(=O)n1nc(-c2ccc(Cl)cc2)nc1SC	-1.1	-11	-7	9	-4	x	x
COc1ccc2oc(C(=O)CCC(=O)O)c(N)c2c1	x	x	63*	x	12	x	x
Fc1ccc(Br)cc1C1C=C(c2cccnc2)Nc2ncnn21 (stereo not given)	x	x	88*	x	-8	46	-51
COc1cc(/C=C(\C#N)c2ccccn2)ccc1OCc1ccc(Cl)cc1	-0.82	x	x	x	x	x	x
Cn1cc(C(=O)NCN2CCCCC2)c2ccccc21	-0.76	1	-12	-1	1	x	x
Clc1cccc(Cl)c1Cn1c(-c2cccnc2Cl)nc2ccccc21	-2.2	-4	-2	7	7	x	x
O=C(c1oc(=O)c2ccccc2c1-c1ccccc1)N1CCC(O)CC1	x	x	78*	x	29	4	-52
C=CCn1c(SCC(=O)Nc2sccc2C(N)=O)nc2ccc(Cl)cc2c1=O	-3.2*	-6	-3	10	-1	x	x
O=C(NCCCN1CCc2ccccc2C1)Nc1ccc(Cl)cc1	0.29	-9	-2	12	-2	x	x
COCCn1c(SCC(N)=O)nnc1-c1c[nH]c2ccccc12	x	x	71*	x	-31	6	-46
CNC(=O)c1ccccc1NC(=O)c1cccc(S(=O)(=O)N2CCC(C)CC2)c1	-3.5*	x	x	x	x	x	x
COC(=O)c1c(-c2ccc(Br)cc2)noc1N	-1.1	6	77*	-6	6	63*	-51
Cc1ccc(C(=O)O)cc1S(=O)(=O)N1CCSCC1	0.58	-7	82*	6	-1	-7	-57
Cc1noc(/C=C/N(C)C)c1S(=O)(=O)N1CCCC(C(=O)NC2CCCCC2C)C1 (stereo not given)	x	2	-3	-6	-1	x	x
Cc1ccc(NS(=O)(=O)c2ccc(NC(=O)[C@@H]3CCCC[C@@H]3C(=O)O)cc2)c(C)c1	1.8	-8	-11	13	-5	x	x
C=CCSc1nnc(-c2cc(Br)ccc2N)c(=O)[nH]1	x	x	71*	x	-24	-11	-61
COc1ccc(C2OC(=O)CC2C(=O)N2CCN(c3cc(Cl)ccc3C)CC2)cc1OC (stereo not given)	x	x	76*	x	-19	-5	-52
CC1=C(C(=O)OC(C)C)C(c2cccnc2)n2ncnc2N1 (stereo not given)	x	x	83*	x	7	5	-44
CC1CCN(CC(C)OC(=O)c2ccc3c(c2)OCCO3)CC1 (stereo not given)	x	x	70*	x	-7	-6	-52
Cc1ccc(Cl)cc1NC(=O)N[C@@H](C)C(=O)O	-0.34	2	-6	2	-13	x	x
O=C(O)CCCCCN1C(=O)/C(=C/c2ccncc2)SC1=S	0.86	x	x	x	x	x	x
SMILES	PTK2B oligo ant	LYP act	PLK1 inh	PTPN22 inh 2	PLK1 PBD inh	PLK1 inh conf	TR-FRET interf
COC(=O)C(O)(CC(=O)Nc1ccccc1OC)C(F)(F)F (stereo not given)	-0.55	4	-3	-5	-8	x	x
COc1cc(NC(=O)C2CCCN2S(=O)(=O)c2ccc3c(c2)CCC(=O)N3)cc(OC)c1 (stereo not given)	x	-1	-11	-2	-6	x	x
CCSc1nnc(NC(=O)CSc2nnc(-c3c[nH]c4ccccc34)n2C)s1	x	x	76*	x	24	-3	-46
C/C(O)=C\c1nc2ccccc2oc1=O	0.2	12	124*	-9	9	-6	-52
COc1cccc(-c2nc(CS(=O)CC(=O)NCc3ccccc3)c(C)o2)c1 (stereo not given)	x	x	72*	x	-5	-1	-47
O=C1/C(=C\c2ccccn2)SC(=S)N1Nc1ncc(C(F)(F)F)cc1Cl	-0.36	-2	-4	4	-16	x	x
CCN1CCN(CC(=O)Nc2ccc3c(c2)OCCO3)C(=O)C1=O	x	x	73*	x	-32	-3	-55
C=CCn1c(N)c(C(=O)Nc2cccc(C)c2)c2nc3ccccc3nc21	-1.4	7	-5	-2	-32	x	x
COc1cccc(C(=O)n2cnnc2N)c1OC	-0.34	6	128*	-9	-7	1	-56
c1ccc(-c2noc(CN3CCN(c4ccccc4)CC3)n2)cc1	x	x	73*	x	15	-6	-52
Nc1ncnc(Nc2cccc(C(F)(F)F)c2)n1	-0.39	12	77*	-11	0	74*	-44
O=C(O)c1ccc2c(c1)[C@@H]1C=CC[C@@H]1[C@H](c1ccccn1)N2	0.84	2	72*	-4	-7	59*	46
O=C(CCc1ccc(S(=O)(=O)NC2CCCCC2)cc1)N(Cc1ccccc1)Cc1ccccc1	-0.1	-19	-3	23	-18	x	x
Cc1ccc(NC(=O)C2CCCN2S(=O)(=O)c2ccc3c(c2)CCC(=O)N3)cc1Cl (stereo not given)	x	x	67*	x	-22	x	x
COC(=O)c1nn(-c2cccc(C(F)(F)F)c2)c(=O)cc1Sc1ccccn1	0.45	8	-10	-5	-9	x	x
COc1ccc(Cl)cc1N1CCN(CCNC(=O)Nc2ccccc2C)CC1	0.98	-5	-11	6	-22	x	x
CN(c1ccc(C(=O)NC2CC2)cc1)S(=O)(=O)c1ccccc1	-0.08	4	-12	-9	1	x	x
CC(=O)c1cccc(NC(=O)c2cnn3ccccc23)c1	x	x	80*	x	-18	-2	-58
O=C(CCNS(=O)(=O)c1cccs1)Nc1nccs1	-0.22	6	19	-8	10	x	x
COc1nc(OC)nc(N2CCC(NC(=O)C(Cc3ccc(C(C)C)cc3)NC(C)=O)CC2)n1 (stereo not given)	1.9	7	-6	-3	5	x	x
CC(=O)NCC(=O)N(C)C(C(=O)Nc1ccc(C(C)C)cc1)c1ccccc1 (stereo not given)	0.03	0	-5	1	3	x	x
Cc1ccc(CN(C#N)c2nc(C)cc(C)n2)cc1	-1.7	-2	-8	6	-6	x	x
Cc1[nH]nc2c1C(c1ccoc1)C(C#N)=C(N)O2 (stereo not given)	0.77	8	55*	-10	9	x	x
